In PubChem BioAssay (NCATS) one finds Potency and % pathology change, negative = correction data, which are given here for 16 molecules.

Structures are written as SMILES. Inconclusive results are not listed. Where a call stands in place of a potency, no number is given. The source made the active and inactive calls. The call rests on the fitted dose curve. *1 amine or outer side, *2 acyl side, *3 side chain or, on linkers, in order; H or OH if unused. Where a SMILES comes first, the peptide text is derived from it. Bridges are numbered along the chain shown (N, C = ends). [ ]: non-standard residue; d: D form. The star is where a group is joined. ξ: configuration not given here. X10 = NC1=NCCC(C(N[*:1])C(=O)[*:2])N1; ΔAla(3-NHCONH2) = NC(=O)NC=C(N)C(=O)O; ξβ3hOrn = NCCCC(N)CC(=O)*; Dap = NC[CH](N)C(=O)O

The nature of the experiment: A High-Content qHTS Against Drug Library for the Identification of Small Molecules that Inhibit DYT1 Early Onset Primary Dystonia-Associated Cell Pathology (AID 1645839). To be noted: HEK293 Flp-In EGFP-delE TorsinA, punctate imaging, 48 h; series mostly up to 46.1 µM. Put shortly: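 High-content imaging quantified EGFP-TorsinA mislocalization in HEK293-derived cells inducibly expressing DYT1 mutant torsinA, after 48 h exposure to compound given together with tetracycline induction. Cell count served as a toxicity channel alongside %pathology.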
For orientation: Quantitative high-throughput screening tests each substance at several concentrations.
Turning to `CN1C(CSCC(F)(F)F)Nc2cc(Cl)c(S(N)(=O)=O)cc2S1(=O)=O` (stereo unspecified), the Potency entry is “inactive”.
Consider `CCOC(=O)c1ccc(OCCN2C[C@H](O)[C@@H](O)[C@H](O)[C@H]2CO)cc1`, for which the Potency result is “inactive”.
Consider `CCOC(=O)Oc1ccc(CCNC(=O)[C@H](CCSC)NC(C)=O)cc1OC(=O)OCC`, for which the Potency result is “inactive”.
Same read-out and setting: under `CC(=O)Nc1ccn(C2COC(COC(=O)c3ccccc3)O2)c(=O)n1` (stereo unspecified) stands “inactive”; under `Cc1cnc(NS(=O)(=O)c2ccc(N)cc2)nc1`, “inactive”.
In the case of `CNC(=O)c1c(I)c(NC(C)=O)c(I)c(C(=O)O)c1I`, the Potency result was “inactive”.
Same read-out and setting: in the case of `CC(=O)CC/C=C(\C)CC/C=C(\C)CC/C=C(\C)CCC=C(C)C` it was “inactive”; in that of `Nc1nnnn1-c1ccccc1`, “inactive”.
Still for that read-out and setting: under `Nc1nc(=O)n([C@@H]2O[C@H](CO)[C@@H](O)[C@@H]2F)cc1I` stands “inactive”.
On the same count and under the same terms, in the case of `CC(=O)OC[C@H]1O[C@@H](OC(C)=O)[C@H](OC(C)=O)[C@@H]1OC(C)=O` it was “inactive”.
In the case of `NCCCC(N)CC(=O)NCC1NC(=O)C(CO)NC(=O)C(N)CNC(=O)C(C2CCN=C(N)N2)NC(=O)C(=CNC(N)=O)NC1=O` (stereo not drawn) (H-[Dap]S[Dap](ξβ3hOrn)[ΔAla(3-NHCONH2)][X10]; lactam 1-C; configuration not given here), the % pathology change, negative = correction was -14.9% [at 0.369 µM] (inactive).
On to `O=C(CCCl)NCc1ccccc1`, for which the Potency entry is “inactive”.
The same measure, in the same setting: in the case of `CC(C)(C)c1cc(C=O)cc(C(C)(C)C)c1O` it was “inactive”; in that of `N#CC1(c2ccc(F)cc2)CCC(=O)CC1`, “inactive”; in that of `COC(=O)CCCCC(CCSS/C(CCO)=C(\C)N(C=O)Cc1cnc(C)nc1N)SC(C)=O` (stereo unspecified), “inactive”.
The same measure, in the same setting: under `CCCOc1ccc2c(c1)CC[C@@H]1[C@@H]2CC[C@]2(C)C(OC)CC[C@@H]12` (stereo partly specified) stands “inactive”.
